# GAA850 FXN act: activators of GAA850 frataxin (FXN) promoter; AID 540364; 360,000 tested, 0.56% active; activation, % at 6 µM; HEK293 lucGAA850 FXN promoter luciferase reporter, 24 h; percent of 10 µM SAHA response;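 active = activation above the average of all compounds screened plus 3 SD, cutoff fixed separately per campaign, cut at about 7.5% in these data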;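 note: 0% = DMSO wells and 100% = 10 µM SAHA wells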
# HSF1 inh: HSF1 inhibition | NIH3T3-HGL HSE-luciferase, MG132-induced, luminescence 8 h; active compounds read low | activity change, negative = inhibition, % at 7.5 µM (by protocol) | 300,000 tested, 0.77% active | AID 2098;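 active = more than half of replicate wells show activity change below -50%, luminescence cut by over half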;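 note: luciferase reports HSF-1 transcriptional activity via heat shock element; 0% = median of DMSO wells and -100% = zero luminescence signal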
# HSF-1 act: increases HSF-1 driven luciferase reporter signal | NIH3T3-HGL HSF-1 luciferase reporter, MG132, 8 h; 100% = twice DMSO control signal | activation, % at 9 µM | 300,000 tested, 1.7% active | AID 504408;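 active = mean replicate activation of at least 50% with a set share of replicates each reaching 50%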;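 note: 0% = median of the neutral control wells and 100% = twice that signal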
# AHR activator: activators of human aryl hydrocarbon receptor; P35869; AHR-responsive luciferase reporter cells, luminescence; activation, % at 5 µM; 320,000 tested, 2.5% active; in the data active = activation above about 47%;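 note: 0% = vehicle wells and 100% = reference agonist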
# Target sequence (P35869 whole entry, looked up): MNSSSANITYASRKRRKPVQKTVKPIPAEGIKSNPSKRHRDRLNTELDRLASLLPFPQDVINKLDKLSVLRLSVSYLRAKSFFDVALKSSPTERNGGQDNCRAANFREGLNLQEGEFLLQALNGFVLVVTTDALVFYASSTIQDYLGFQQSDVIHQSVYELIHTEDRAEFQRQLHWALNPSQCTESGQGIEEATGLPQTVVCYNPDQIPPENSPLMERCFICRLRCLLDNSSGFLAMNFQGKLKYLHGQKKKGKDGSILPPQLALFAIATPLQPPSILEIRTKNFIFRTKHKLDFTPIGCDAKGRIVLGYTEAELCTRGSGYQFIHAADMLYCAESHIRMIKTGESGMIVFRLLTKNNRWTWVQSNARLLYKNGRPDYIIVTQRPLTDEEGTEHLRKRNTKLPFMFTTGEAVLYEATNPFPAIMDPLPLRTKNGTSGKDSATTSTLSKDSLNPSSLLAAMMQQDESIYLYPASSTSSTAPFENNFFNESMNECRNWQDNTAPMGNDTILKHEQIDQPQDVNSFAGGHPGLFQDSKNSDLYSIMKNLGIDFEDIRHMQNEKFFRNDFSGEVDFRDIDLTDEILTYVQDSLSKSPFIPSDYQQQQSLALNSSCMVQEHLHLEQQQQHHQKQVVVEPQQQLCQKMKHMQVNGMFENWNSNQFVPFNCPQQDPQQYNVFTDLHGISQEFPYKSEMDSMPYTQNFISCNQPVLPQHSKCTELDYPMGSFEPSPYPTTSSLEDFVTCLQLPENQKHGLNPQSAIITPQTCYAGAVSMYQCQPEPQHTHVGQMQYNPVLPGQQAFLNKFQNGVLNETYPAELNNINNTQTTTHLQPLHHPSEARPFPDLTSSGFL
# Numbers without * were called inactive; . = not tested or not shown. In the library only some 4.6% were active in any assay of this set; here they are far more common.
SMILES,GAA850 FXN act,HSF1 inh,HSF-1 act,AHR activator
CC(C)n1c(/C=C/c2ccccc2)nc2ccccc21,3,79,107*,57*
COc1ccc(N2C(=O)C(C)(C)C2c2c(O)ccc3ccccc23)cc1 (configuration not stated),0,-73*,-79,1
CCn1c(=O)c(C(=O)NC(C)C)c(O)c2ccccc21,0,-1,0,76*
COc1ccccc1NC(=O)CSc1nnc(C2CCCCC2)n1N,1,1,-5,4
Cc1ccc(-c2ocnc2C(=O)Nc2ccccc2NC(=O)c2ccccn2)cc1,0,6,40,31
Cc1cc2cc(CNC(=O)c3ccc(Br)o3)ccc2n1C,-2,-9,-17,3
COCCN(C(=O)COC(=O)Cc1cccc(OC)c1)c1c(N)n(CC(C)C)c(=O)[nH]c1=O,2,-2,7,1
O=C(c1ccc(NC2=NC3CS(=O)(=O)CC3S2)cc1)N1CCN(c2ccccc2F)CC1 (configuration not stated),0,2,-12,-3
CC(C)[C@H](N)C(=O)NC[C@H]1CC[C@H](C(=O)N[C@@H](Cc2ccccc2)C(=O)O)CC1,0,-63*,-69,-1
CC(C)(C)C(=O)NC(=S)Nc1sc2c(c1C#N)CCCCC2,4,29,31,59*
O=c1nc(-c2ccccc2)c2ccccc2[nH]1,2,-3,2,4
O=C1Nc2ccccc2O/C1=C\c1ccccc1,3,3,22,61*
Cc1c(O)ccc(/C=N/Nc2nc(-c3cccnc3)nc3ccccc23)c1O,-2,-5,-14,27
Cc1ccsc1-c1ccnc(-n2cccc2)n1,-3,-12,-25,67*
COc1nc(C)cc(C)c1S(=O)(=O)c1ccccc1,3,-4,-4,2
CCN(CC)c1ccc2cc(S(=O)(=O)c3ccc(C)cc3)c(=O)oc2c1,1,-6,-13,3
COc1ccc(C)cc1NC(=O)C(OC(=O)C1CC1)c1ccccc1 (configuration not stated),2,0,4,55*
O=C(NC(=S)NCCc1ccccc1)c1ccccc1F,2,25,42,74*
COCCN=c1scc(-c2cc(OC)c(OC)c(OC)c2)n1/N=C/c1c(C)[nH]c2ccccc12,0,-8,-1,56*
CCN1CCN(CCCNC(=O)c2ccc3c(c2)N(Cc2ccc(C)cc2)CCS3)CC1,1,-5,14,-1
CC(NC(=O)c1ccc2c(c1)OCO2)c1ccccc1 (configuration not stated),-1,-71*,-79,13
CN(C)S(=O)(=O)c1ccc(N2CCCC2)c(C(=O)Nc2ccccc2F)c1,0,7,-10,1
COc1ccc(C(C[N+](=O)[O-])c2c(C)cc3ccccn23)cc1 (configuration not stated),1,-1,8,16
CCOc1ccccc1C(c1c(C)n(C)n(-c2ccccc2)c1=O)c1c(C)n(C)n(-c2ccccc2)c1=O,1,-5,-14,1
Cc1cc(C)cc(C(=O)Nc2nc3ccccc3[nH]2)c1,2,13,28,57*
SMILES,GAA850 FXN act,HSF1 inh,HSF-1 act,AHR activator
CCSc1n[nH]c2nc3c(c(=O)n12)C1(CCCC1)Cc1ccccc1-3,-1,-5,-20,51*
COc1ccc(N2CCN(CCCn3c(=S)[nH]c4ncccc4c3=O)CC2)cc1,-2,-56*,-64,0
Cc1ccc(-n2c(C)cc(C(=O)CSc3n[nH]c(N)n3)c2C)cc1,3,13,-9,9
COc1ccc(Br)cc1/C=C/C(=O)Nc1ccc2ccccc2c1,2,11,27,50*
COc1ccc(NC(=O)CCc2nnc3ccc(N4CCC(C)CC4)nn23)cc1OC,-1,-71*,-78,0
COc1ccc2oc(-c3ccc(C)c(NC(=O)c4ccc(N5CCOCC5)c([N+](=O)[O-])c4)c3)nc2c1,1,45,81*,-7
CCCc1nc(SCc2cccnc2)c2c(=O)n(C)c(=O)n(C)c2n1,4,25,13,52*
COc1ccc2c(c1)CC/C(=C\C=C\c1ccccc1OC)C2=O,1,53,58*,2
CCCCN1Cc2cc(C(=O)c3cc(OC)ccc3O)cnc2NC1=O,-3,9,26,7
CN(C)CCCCNCCCNC(=O)/C=N\O,2,26,62*,-4
CCc1cc(=O)oc2cc(C)cc(OCC(=O)NCc3cccnc3)c12,-2,4,13,49*
Cc1ccc(CN(C)C(=O)c2cccc(S(=O)(=O)N3CCc4ccccc4C3)c2)o1,0,.,.,3
CCCc1ccc2oc(C(=O)N3CCCC3)c(C)c2c1,4,19,36,-1
CCCCn1c2ccccc2c2nnc(SCCN3CCCCC3)nc21,4,9,5,.
O=C(NCc1cccnc1)c1cnc2n(c1=O)CCS2,2,-5,0,13
CCN1CCCC1CNC(=O)c1ccc2c(c1)NC(=O)/C(=C\c1ccccc1Cl)S2 (configuration not stated),1,.,.,.
COc1c(F)c(F)c(C(=O)Nc2ccccc2N2CCN(C(C)=O)CC2)c(F)c1F,-1,1,-7,50*
O=C(Nc1cc(Cl)ccc1-n1cncn1)c1cn2ccccc2n1,1,-3,3,27
C=CCN1C=C/C(=C\C=C(C#N)C#N)c2ccccc21,-1,1,9,53*
C/C(CC(=O)Nc1ccccc1)=N\NC(=O)COc1ccc(C)cc1Br,-1,8,15,4
Cc1cc(N2CCOCC2)n2nc(C)c(-c3ccc(Cl)cc3)c2n1,0,-9,8,6
CSc1ccccc1C(=O)Nc1ccc2c(c1)OCO2,-1,5,16,54*
COc1cccc(-c2nnc3n2N=C(C(C)(C)C)CS3)c1,-9,-63*,-66,4
Cc1cc(F)c(F)c(C(=O)N2CCOCC2)c1Cl,-1,16,62*,3
COc1ccc2c(c1)c(C(=O)CNc1nc(C)cs1)c(C)n2C,3,25,61*,45
SMILES,GAA850 FXN act,HSF1 inh,HSF-1 act,AHR activator
Cc1ccc(NC(=O)c2ccco2)c(NC(=O)c2ccc(Cl)cc2)c1,-4,1,6,56*
COc1cccc(NC(=O)c2nnn(Cc3ccc(Br)cc3F)c2N)c1,1,49,70*,54*
O=C(CSc1nc2ccccc2[nH]1)Nc1nc(-c2ccc(Br)cc2)cs1,0,7,11,48*
COc1ccc2oc(C(=O)OCC(=O)N(C)CC(=O)Nc3ccc(C)cc3)c(C)c2c1,-1,-51*,-61,0
CN(C)S(=O)(=O)Nc1cccc(-c2cn3c(n2)SCC3)c1,0,2,-6,4
CN(C(=O)COC(=O)c1nc(-c2ccccc2)n(-c2ccccc2)n1)C1CCS(=O)(=O)C1 (configuration not stated),2,-7,-1,-4
Cc1nnsc1C(=O)Nc1ccccc1,4,-6,9,1
COC(=O)COc1ccc2c(=O)c(Oc3ccccc3)c(C)oc2c1,-1,3,3,3

# Compound activity deposited in PubChem BioAssay by several laboratories.
